Experimental findings from PubChem BioAssay are described below.

In the assay the target is Left-right determination factor 2 (Homo sapiens) (UniProt O00292). Description: small molecules binding LEFTY2 protein – biochemical, small-molecule microarray, 635 nm fluorescence scan, primary screen (AID 1110). The following applies: higher = more signal.
Sequence of Left-right determination factor 2 (Homo sapiens) (O00292 whole entry, looked up): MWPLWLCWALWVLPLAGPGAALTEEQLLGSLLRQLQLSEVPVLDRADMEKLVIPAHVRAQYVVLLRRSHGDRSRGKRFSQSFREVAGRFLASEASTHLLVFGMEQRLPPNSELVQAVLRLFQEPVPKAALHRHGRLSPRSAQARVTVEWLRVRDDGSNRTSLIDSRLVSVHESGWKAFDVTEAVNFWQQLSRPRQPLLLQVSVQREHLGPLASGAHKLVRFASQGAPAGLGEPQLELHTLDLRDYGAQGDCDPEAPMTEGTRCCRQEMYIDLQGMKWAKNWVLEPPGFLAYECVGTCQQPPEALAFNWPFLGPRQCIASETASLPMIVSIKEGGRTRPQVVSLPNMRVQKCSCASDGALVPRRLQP
`COc1ccc([Si](C)(C)[C@@H]2[C@@H](CC(=O)N3CCC[C@H]3CO)O[C@]3(C(=O)N(C)c4c(Br)cc(C)cc43)[C@H]2C)cc1`: the composite z-score stood at 0.396.

Turning to `CN(C)CCCCCCNC(=O)[C@H]1C[C@H]2C(=O)N[C@@H](CCCCN)C(=O)N2[C@H]1c1ccc(O)cc1`, the composite z-score amounted to 1.56. In turn, `COCC(=C=CC[C@H](O)c1ccc(OCCO)cc1)C[C@H](O)c1cc(Cl)cc(Cl)c1O` had a composite z-score of 0.628. Under `COc1cc(C(O)C2C=CC3C(=O)N(c4ccccc4)C(=O)C3N2Nc2ccc(C#N)cc2)cc(OC)c1OC` (stereo not given) stands 0.305.

As to `N#Cc1ccc(NN2C(C(O)c3ccc([N+](=O)[O-])cc3)C=CC3C(=O)N(c4ccccc4)C(=O)C32)cc1` (stereo not given), the composite z-score was 0.0872. Under `CC(=O)NCCCC[C@@H]1NC(=O)[C@@H]2C[C@H](C(=O)NCCCCCCNC(=O)CS)[C@H](c3ccc(O)cc3)N2C1=O` stands -0.746. As for `CCOC(=O)C[C@H]1[C@H](OC(=O)Cc2ccc3c(c2)OCO3)[C@@H](NC(=O)c2ccc(-c3ccccc3)cc2)c2cc(OCCCO)ccc2N1C(=O)c1ccccc1`, the composite z-score was found to be 0.525. For the molecule `O=C1O[C@@H](c2ccccc2)[C@@H](c2ccccc2)N2[C@@H](c3ccccc3OCCO)[C@]3(C(=O)Nc4ccc(C#CC5(O)CCCCCC5)cc43)[C@@H](C(=O)Nc3nc4ccccc4s3)[C@H]12`, the composite z-score amounted to 0.628. As to `Cc1ccccc1C(O)C1C=CC2C(=O)N(C)C(=O)C2N1N1CCCCC1` (stereo not given), the composite z-score came out at 0.163.

On to `COCCOC(=O)N1C(=O)[C@@]2(c3ccccc31)[C@H](C(=O)Nc1nc3ccccc3s1)[C@H]1C(=O)O[C@H](c3ccccc3)[C@H](c3ccccc3)N1[C@@H]2c1ccc(OCCO)cc1`, for which the composite z-score came out at 0.382.
